Drawing on PubChem BioAssay (NCATS), this text covers max response and Potency for 39 compounds.

SMILES strings stand for the structures. Where “and” joins values, the source holds several entries; their conditions need not be identical. Equal values may be shown once. Results filed as inconclusive are left out. Where a structure was tested more than once in an assay, its records may differ in their call. A number with no mark means an inactive call. Calls of active or inactive are those of the source. Calls follow the shape of the dose curve; as a rule, active = well fitted cell-killing curve with a large enough effect; inconclusive = small, poorly fitted or top-dose-only effect, or effect the other way; inactive = flat fitted curve, though single readings scatter.
% is scaled to controls: 0 for no effect and ±100 for the full control effect; potency is read from the fitted curve at half-maximal effect.

The assay can be described thus: qHTS assay for cell viability of HEK293 cells (AID 743288). Also: nearly all actives have a fitted effect of over 50% in size. Conditions: ATP luminescence (CellTiter-Glo), 18 h; max response: hits give low values. The text has this: National Center for Advancing Translational Sciences [NCATS]
NIH Chemical Genomics Center [NCGC]
U.S. Environmental Protection Agency [EPA]
National Institutes of Environmental Health Sciences [NIEHS]
National Toxicology Program [NTP]
U.S. Food and Drug Administration [FDA]
The CellTiter-Glo Luminescent Cell Viability Assay (Promega, Madison, WI) is a homogeneous method to determine the number of viable cells in culture based on quantitation of the ATP present, which signals the presence of metabolically active cells. This cell viability assay was used to screen environmental chemicals in the Hek293 cell line.
Tox21 Assay Protocol Summary:
Cell viability after compound treatment was measured using a luciferase-coupled ATP quantitation assay (CellTiter-Glo viability assay, Promega, Madison, WI) in parental HEK293 cells. Total intracellular ATP content corresponds to the number of metabolically competent cells after compound treatment. The cells were dispensed at 2,000 cells/5 uL/well in 1,536-well white/solid bottom assay plates using a Flying Reagent Dispenser (Aurora Discovery, San Diego, CA). The cells were incubated a minimum of 5 h at 37 C, followed by the addition of 23 nL of compounds dissolved in DMSO, positive controls or DMSO only using a pintool work station (Kalypsys, San Diego, CA). The assay plates were incubated for 18 h at 37 C, followed by the addition of 5 uL/well of CellTiter-Glo reagent. After 30 min incubation at room temperature, the luminescence intensity of the plates was measured using a ViewLux plate reader (PerkinElmer, Shelton, CT).
Take `COc1ccc(C)cc1N`: the max response was -15%.
Still for that read-out and setting: next, `O=C(OCC1CO1)C1CCCCC1C(=O)OCC1CO1` (stereo not given): -26.2%; `Brc1cc(Br)c(Oc2cc(Br)c(Br)cc2Br)cc1Br`: -23.2%; `Oc1ccc2c(c1)OCO2`: 7.08%.
The same measure, in the same setting: next, `CCCCOC(=O)COc1ccc(Cl)cc1Cl`: -2.46% and -7.81%.
On to `C[Si](C)(C)Cl`, for which the max response was -4.36%.
On to `OC1CCCCC1`, for which the max response was 10.8%.
The same measure, in the same setting: next, `CCCC(=O)OC(=O)CCC`: -4.88% and -8.13%; `Oc1c(Cl)cc(Cl)c(Cl)c1Cl`: -22.8% and -1.71%; `CCCCC(CC)COP(=O)(OCC(CC)CCCC)OCC(CC)CCCC` (stereo not given): -14.3%.
Take `Nc1ccc(N)c(Cl)c1`: the max response was -4.85%.
On the same count and under the same terms, next, `CCc1ccc(C(c2ccc(CC)cc2)C(Cl)Cl)cc1`: -18.5%; `Oc1cc2c(cc1O)[C@H]1c3ccc(O)c(O)c3OC[C@@]1(O)C2`: -28.5%.
For `c1ccc(COCc2ccccc2)cc1`, the max response was 0.589%.
Still for that read-out and setting: next, `NC(=O)c1ccc([N+](=O)[O-])cc1`: 4.95%.
Take `O=[N+]([O-])c1cc(N(CCO)CCO)ccc1NCCO`: the Potency is 44.7 µM (active).
`c1cc2c3c(c1)ccc1cccc(c13)C2`: the max response is 3.07%.
Take `Cc1ccc2ccc3cccc4ccc1c2c34`: the max response is -6.64%.
With `O=Nc1ccc(Nc2ccccc2)cc1`, the Potency was 39.8 µM (active) and 20 µM (active).
`CC(=O)OC1CC(C)OC(C)O1` (stereo not given): the max response is -1.36% and -5.57%.
The same measure, in the same setting: next, `COc1cc(-c2ccc(N=C=O)c(OC)c2)ccc1N=C=O`: -1.14% and -5.75%.
On to `C/C=C/C=C/C=O`, for which the max response is -1.13%.
Consider `O=C(O)c1ccc([N+](=O)[O-])cc1`, for which the max response was -3.6% and -1.43%.
On to `CN(C)c1ccc(Cc2ccc(N(C)C)cc2)cc1`, for which the max response was -15.2% and -24.3%.
On the same count and under the same terms, for `CCCCCCc1ccc(-c2ccc(C#N)cc2)cc1` the value was -6.02%.
For `Cc1c2ccccc2c(C)c2c1ccc1ccccc12`, the Potency is 44.7 µM (active) and the max response is -28%.
On to `c1ccc(Nc2cccc3ccccc23)cc1`, for which the max response was -6.95% and -18%.
As for `O=C1OC(=O)c2ccccc21`, the max response is -11.3%.
The same measure, in the same setting: next, `CC(=O)OC(C(=O)c1ccccc1)c1ccccc1` (stereo not given): -11.3%; `C=Cc1cccc(C)c1`: 2.72%; `Nc1cnn([C@@H]2O[C@H](CO)[C@@H](O)[C@H]2O)c(=O)n1`: 3.95%.
Take `CCOc1ccc2nc(N)sc2c1`: the max response was -4.83%.
Consider `Clc1nc2ccccc2nc1Cl`, for which the max response is -15.1%.
For `CCN(CC)c1ccc2c(C)cc(=O)oc2c1`, the max response is -1.15%.
With `O=C1c2ccccc2C(=O)C1(O)O`, the max response was -12.1%.
On to `C=C(C#N)C(=O)OCC`, for which the max response was -12.8%.
In the case of `CCCCCCCCC1CO1` (stereo not given), the max response was 4.27%.
On the same count and under the same terms, for `O=[N+]([O-])c1cccc(I)c1` the value was -9.2%.
As for `C[C@@H]1CC2(OC(O)[C@]3(C)O[C@H]23)O[C@H]2C[C@@]3(C)[C@@H]4CC[C@H]5C(C)(C)C(O[C@@H]6OC[C@@H](O)[C@H](O)[C@H]6O)CC[C@@]56C[C@@]46CC[C@]3(C)[C@@H]12` (stereo not given in full), the Potency is 44.7 µM (active).
